This is part of a sample that, as a whole, favours compounds with a hit. Of some 83,000 tested, about 20% had one in any assay.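 Plates (96-well) were seeded with cells, treated with compound at one concentration, and incubated for 48 hours before percent growth was determined.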 Activity calls are given as the source filed them. The calls were made as follows: active = growth percent below 10; inactive = the rest.
Experiments:
Assay in all cases: NCI-60 one-dose screen, 48 h (100 = growth as untreated, 0 = no growth, -100 = all killed)
Conditions in all cases: 10 µM unless noted
[1] = tested on: NCI-H23 lung
[2] = tested on: NCI-H226 lung
[3] = tested on: NCI-H322M lung
[4] = tested on: HOP-62 NSCLC
[5] = tested on: NCI-H460 lung
[6] = tested on: HOP-92 NSCLC
[7] = tested on: NCI-H522 lung
[8] = tested on: A549/ATCC NSCLC
[9] = tested on: 786-0 renal
[10] = tested on: COLO 205 colon

Measured: growth

O=C(Nc1cccc(-n2cc(-c3ccncc3)c(-c3ccc(Cl)c(O)c3)n2)c1)Nc1cccc(C(F)(F)F)c1
active: [5] 7.29% | [6] -17.7% | [7] -10.8% | [8] 5.74%
inactive: [1] 14.6% | [2] 35.1% | [3] 48.2% | [4] 38.1% | [9] 34.4% | [10] 94.2%

COc1cc(C(=O)/C=C/c2c(C)n([O-])c3ccc(C(F)(F)F)cc3[n+]2=O)cc(OC)c1OC
active: [7] -82.1%
inactive: [1] 98.2% | [2] 81.6% | [3] 118% | [4] 118% | [5] 116% | [6] 87.3% | [8] 94.1% | [9] 101% | [10] 46.2%

c1cc2[nH]ncc2cc1-c1nc2ccc3[nH]ncc3c2c2c1CCC2
inactive: [1] 70.2% | [2] 42.5% | [3] 58% | [4] 47.6% | [5] 31.5% | [6] 42.5% | [8] 39.4% | [9] 49.7% | [10] 25.7%
active: [7] 6.78%

CCOC(=O)/C(C#N)=C1/C(=O)Nc2ccccc21
inactive: [1] 108% | [2] 116% | [3] 127% | [4] 104% | [5] 120% | [6] 110% | [7] 183% | [8] 112% | [9] 124% | [10] 118%

CCOC(=O)C1CCNC(=O)C1=O (stereo not given)
inactive: [1] 107% | [2] 97% | [3] 144% | [4] 112% | [5] 113% | [6] 102% | [7] 116% | [8] 109% | [9] 98% | [10] 114%

CC(=O)Nc1scc[n+]1Cc1ccccc1
inactive: [1] 88% | [2] 106% | [3] 131% | [4] 105% | [5] 112% | [6] 99.2% | [7] 103% | [8] 104% | [9] 102% | [10] 111%

COC(=O)C1CCCN1C(=O)[C@@H]1CCCN1C(=O)[C@H](Cc1c[nH]c2ccccc12)NC(=S)Nc1cc(C(F)(F)F)cc(C(F)(F)F)c1 (stereo not given in full)
inactive: [1] 69% | [2] 75.7% | [3] 74.7% | [4] 80.2% | [5] 22.3% | [6] 17% | [7] 46% | [8] 37.1% | [9] 37.6% | [10] 66.5%

CC(C)c1ccc2occ(C=C3C(=O)NC(=O)NC3=O)c(=O)c2c1
inactive: [1] 97.5% | [2] 106% | [3] 116% | [4] 101% | [5] 102% | [6] 63% | [7] 88.7% | [8] 100% | [9] 91.6% | [10] 117%

Cc1ccc(/C=C2\CN(C(=O)CCN3CCC(=NO)CC3)C/C(=C\c3ccc(C)cc3)C2=O)cc1
inactive: [2] 81% | [3] 16.8% | [4] 46.9% | [6] 72.2% | [8] 50.8%
active: [1] 7.62% | [5] -42.5% | [7] -28.6% | [9] -15.5% | [10] -35.4%

CCOC(=O)c1cn2c3c(cc(C)cc3c1=O)C(=O)/C(=C/c1ccccc1)C2
inactive: [1] 108% | [2] 94% | [3] 96.9% | [4] 79.2% | [5] 104% | [6] 57.1% | [7] 75.8% | [8] 89.1% | [9] 82.7% | [10] 93.4%

O=C(O)C1CCCCN1c1nc(Cl)nc(Cl)n1 (stereo not given)
inactive: [1] 98.9% | [2] 89.1% | [3] 106% | [4] 101% | [5] 105% | [6] 106% | [7] 93.3% | [8] 101% | [9] 105% | [10] 106%

Cc1ccc(S(=O)(=O)c2nc(-c3ccccc3)oc2S(C)(=O)=O)cc1
active: [6] -27.4% | [7] -84.4% | [9] -16.5% | [10] -76.6%
inactive: [1] 76.3% | [2] 90.5% | [3] 106% | [4] 80.7% | [5] 80% | [8] 85.6%

CCN1CCN(c2nc(NNC(=O)c3ccccc3)nc(N3CCN(C(c4ccccc4)c4ccccc4)CC3)n2)CC1
active: [5] 3.33% | [10] -57%
inactive: [1] 67.5% | [2] 73% | [3] 90.3% | [4] 79.7% | [6] 59.3% | [7] 65.8% | [8] 54.2% | [9] 66.4%

FC(F)(F)c1cccc(-c2cn3c(ccc4ccccc43)n2)c1
inactive: [1] 79.3% | [2] 94.6% | [3] 97.5% | [4] 76.7% | [5] 97% | [6] 102% | [7] 81.8% | [8] 95.4% | [9] 101% | [10] 109%

CCCCCCCC/C=C/CCCCCCCC1=NC(C)(C)CN1C(C)(C)CO
active: [5] -86.4% | [10] -86.3%
inactive: [1] 44.7% | [2] 86.2% | [3] 58.5% | [4] 30.6% | [6] 20.3% | [7] 13% | [8] 30.8% | [9] 60.3%

Cc1csc(NC(c2ccccc2)c2c(C)nc3ccccn23)n1 (stereo not given)
inactive: [1] 95.6% | [2] 94.8% | [3] 104% | [4] 95.4% | [5] 102% | [6] 68.4% | [7] 95.3% | [8] 99.1% | [9] 100% | [10] 106%

N=C(N)c1ccc(-c2cc(Cl)cc(Cl)c2)cn1
inactive: [1] 97.6% | [2] 82.4% | [3] 94% | [4] 91.6% | [5] 96.9% | [6] 59.3% | [7] 90.1% | [8] 93.9% | [9] 95.3% | [10] 19.5%

O=c1ccn(-c2ncnc3nc[nH]c23)cc1
inactive: [1] 92.1% | [2] 88.8% | [3] 97.5% | [4] 89.8% | [5] 113% | [6] 72.9% | [7] 80.4% | [8] 35.8% | [9] 97.1% | [10] 101%

CC(C)(C)n1cc(-c2ccnc(NCCCNS(=O)(=O)c3ccccc3)c2)c(-c2cccc(O)c2)n1
inactive: [1] 72.8% | [2] 53.4% | [3] 59.1% | [4] 66.1% | [5] 19.1% | [6] 77.7% | [7] 45% | [8] 38% | [9] 25.8% | [10] 14.7%

c1coc(CNc2ccnc(Nc3ccc(OCCN4CCCCC4)cc3)n2)c1
inactive: [1] 86.7% | [2] 68.1% | [3] 101% | [4] 93.1% | [5] 89.2% | [6] 69.5% | [7] 85.3% | [8] 92.5% | [9] 94.9% | [10] 89.5%

C=C1CCC2C(C)(CO)C(O)CCC2(C)C1C/C=C1/C(=O)OCC1Oc1ccccc1C (stereo not given)
inactive: [1] 94% | [2] 80% | [3] 98.6% | [4] 101% | [5] 104% | [6] 118% | [7] 23.8% | [8] 89.1% | [9] 98% | [10] 105%

Cc1c(C(=N)C(C#N)C#N)c(=N)oc2c1ccc1ccccc12
active: [7] -3.19%
inactive: [1] 73.2% | [2] 95% | [3] 89.9% | [4] 93.6% | [5] 97.4% | [6] 73.1% | [8] 92.8% | [9] 94% | [10] 115%

C=C[C@@H]1C[C@@H]2Cc3cc(F)ccc3N1O2
inactive: [1] 103% | [2] 120% | [3] 137% | [4] 102% | [5] 112% | [6] 105% | [7] 98.7% | [8] 95.3% | [9] 111% | [10] 123%

COc1ccc(-c2ccc(-c3ccc(-c4ccc(C(=N)N)cc4)s3)s2)cc1OC
inactive: [1] 88.7% | [2] 96.7% | [3] 111% | [4] 86% | [5] 97.7% | [6] 33.1% | [7] 99.9% | [8] 43.1% | [9] 93%
active: [10] -14.7%

C=C(C)[C@@H]1CC[C@]2(C(=O)N3CCNCC3)CC[C@]3(C)[C@H](CC[C@@H]4[C@@]5(C)C/C(=C/c6ccncc6)C(=O)C(C)(C)[C@@H]5CC[C@]43C)[C@@H]12
inactive: [1] 103% | [2] 95.7% | [3] 110% | [4] 107% | [5] 107% | [6] 95.8% | [7] 96.8% | [8] 102% | [9] 108% | [10] 113%

O=C(CSc1nc2ccccc2[nH]1)c1ccc(N2CCOCC2)cc1
inactive: [1] 92.9% | [2] 97.6% | [3] 99.5% | [4] 104% | [5] 104% | [6] 104% | [7] 102% | [8] 102% | [9] 96.4% | [10] 117%

O=Nc1c(-c2cccc([N+](=O)[O-])c2)nc2ncccn12
inactive: [1] 83.4% | [2] 102% | [3] 120% | [4] 100% | [5] 101% | [6] 87.4% | [7] 67.1% | [8] 97.7% | [9] 93.9% | [10] 65.1%
